The panel holds about 79,000 compounds, 15% with a hit somewhere; the sample as a whole holds those more often. Rule as the data show it: active = growth inhibition above about 70%; inactive = the rest.
Tests used:
[1] = NCI Yeast Anticancer Drug Screen. Data for the rad50 strain (AID 155);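 also: 0% = growth of vehicle-only cultures of the same strain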; conditions: S. cerevisiae rad50 strain growth inhibition; at 50.0 µM; hits give high values
How it was run: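 Genetically altered yeast (DNA repair pathway); compound treatment; growth inhibition vs vehicle ctrl.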

[2] = NCI Yeast Anticancer Drug Screen. Data for the mec2-1 strain (AID 157); conditions: S. cerevisiae mec2-1 strain, at 50.0 µM, hits give high values
How it was run: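 Growth inhibition is read against vehicle-treated controls after compound exposure of the mec2-1 yeast strain, which is defective in DNA damage repair or cell cycle control.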

[3] = NCI Yeast Anticancer Drug Screen. Data for the sgs1 mgt1 strain (AID 161);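 also: 0% = growth of cultures given vehicle only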; conditions: S. cerevisiae sgs1 mgt1 strain, at 50.0 µM, hits give high values
How it was run: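 This yeast growth screen uses a strain with defined DNA-repair lesions; compound-treated growth is compared with vehicle-treated growth.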

[4] = NCI Yeast Anticancer Drug Screen. Data for the cln2 rad14 strain (AID 165);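 also: 0% = growth equal to vehicle treated cultures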; conditions: S. cerevisiae cln2 rad14 strain, at 50.0 µM, hits give high values
How it was run: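 Growth inhibition, relative to vehicle-treated controls, is the read-out. The test organism is a yeast strain with defined genetic alterations, cln2 rad14.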

[5] = NCI Yeast Anticancer Drug Screen. Data for the bub3 strain (AID 167); conditions: S. cerevisiae bub3 mutant strain, at 50.0 µM, hits give high values
How it was run: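 Yeast carrying a defined mutation is treated with each compound, and growth is compared with that of vehicle-exposed cells to give inhibition.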

[6] = NCI Yeast Anticancer Drug Screen. Data for the mlh1 rad18 strain (AID 175); conditions: S. cerevisiae mlh1 rad18 strain growth inhibition; at 50.0 µM; hits give high values
How it was run: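 Cells of a genetically altered yeast strain, deficient in DNA damage repair, were treated with compound. Their growth was then compared with that of vehicle-treated cultures to give inhibition.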

Measured: growth inhibition

CN(C)CCNC(=O)c1cnn(C)c1[N+](=O)[O-]
inactive: [1] 26.4% | [2] 8.75% | [3] 17.3% | [4] 13.2% | [5] 0% | [6] -59.1%

Cc1nnc2n1N=C(c1ccc(-c3ccc([N+](=O)[O-])cc3)o1)CS2
inactive: [1] 10.7% | [2] 3.1% | [3] -1.75% | [4] 12.1% | [5] -25.8% | [6] 10.8%

O=C1NC(N2CCOCC2)=N/C1=C\c1ccccc1
inactive: [1] 8% | [2] 11.2% | [3] -9.8% | [4] -3.65% | [5] -1.2% | [6] -15.3%

CCc1ccc(N=Nc2c(F)c(F)c(NC(C)=O)c(F)c2F)cc1
inactive: [1] -3.95% | [2] 11.3% | [3] -10.5% | [4] 6.9% | [5] 7.9% | [6] -13.4%

COc1cc([C@H]2c3[nH]c4ccccc4c3C[C@H]3COC(=O)N32)cc(OC)c1O
inactive: [1] 56.5% | [2] 9.85% | [3] 25% | [4] 12.1% | [5] 18.9% | [6] 51.9%

CC[N+](C)(CC)CCOC(=O)c1ccccc1Oc1ccc(C)cc1
inactive: [1] 23.1% | [2] -2.45% | [3] 7.8% | [4] -11.8% | [5] -2.1% | [6] 0.9%

Cn1cnc2cc3c(cc2c1=O)nc1n3CCCC1
inactive: [1] -1.7% | [2] -2.5% | [3] -12.6% | [4] -12.4% | [5] -6.75% | [6] -6.8%

CC1C(=O)C2C1CS2(=O)=O (stereo unspecified)
inactive: [1] -0.9% | [2] 0.65% | [3] 5% | [4] -59.1% | [5] 13% | [6] -5.45%

NCCSCc1ccccc1Cl
inactive: [1] -10.3% | [2] -27.2% | [3] -50.9% | [4] -33.5% | [5] -23.6% | [6] -0.4%

COc1ccc(C(c2cc3c(cc2O)OCO3)N2CCOCC2)c(OC)c1 (stereo unspecified)
inactive: [1] -75.2% | [2] -31.1% | [3] 4.15% | [4] -25.9% | [5] -29.6% | [6] -17.9%

CC(=O)c1cccc(NC(=O)Oc2ccc(F)cc2Cl)c1
inactive: [1] -2.3% | [2] 29.1% | [3] 18.8% | [4] -13.6% | [5] 12.9% | [6] -1.8%

CCC(=O)Oc1ccc(C(C)(C)CC(C)(C)C)cc1
inactive: [1] 32.2% | [2] -8.85% | [3] 34% | [4] -7.05% | [5] 6.05% | [6] 51.7%

CN(C)C(=S)/N=c1\ss/c(=N\C(=S)N(C)C)n1-c1ccc2c(c1)OCO2
inactive: [1] -16.1% | [2] -4.1% | [3] -3.45% | [4] -1.45% | [5] -16.9% | [6] 1.7%

Cc1ccc(S(=O)(=O)Oc2c(Cl)c(Cl)c(Cl)c(Cl)c2Cl)cc1
inactive: [1] -9.5% | [2] -10.1% | [3] 2.2% | [4] -15.3% | [5] 9.5% | [6] 5%

O=CNCC(O)c1ccc2c(c1)[nH]c1ccccc12 (stereo unspecified)
inactive: [1] 30.6% | [2] -16.2% | [3] -1.45% | [4] -10.3% | [5] 19% | [6] 47.4%

CC(C)(C)OC(=O)NC(CSSCC(NC(=O)OC(C)(C)C)C(=O)O)C(=O)O (stereo unspecified)
inactive: [1] -7.05% | [2] -10.2% | [3] -10.7% | [4] -3.45% | [5] -5.7% | [6] -6.4%

COC(=O)CC(C)(O)CCCC(C)C (stereo unspecified)
inactive: [1] 11.2% | [2] -5.15% | [3] 16.9% | [4] -17.9% | [5] 3.9% | [6] -14.2%

CCN(CC)C(=O)/C(C)=C(\C)c1ccccc1
inactive: [1] -12.7% | [2] 11.8% | [3] -11.6% | [4] 8.3% | [5] 2.9% | [6] -1.45%

O=C(CCl)OC1CCCCC1C1CCCCC1 (stereo unspecified)
inactive: [1] 22.7% | [2] 12.8% | [3] 39.3% | [4] -1.5% | [5] 32% | [6] 39.6%

Cc1nc2ccccc2c(=O)n1NC(=S)Nc1cccc(Cl)c1
inactive: [1] 7.35% | [2] -35.3% | [3] 28.1% | [4] -12.8% | [5] -8.2% | [6] -26.8%

COc1cc2c(cc1OC)C1Cc3ccc(OC)c(OC)c3C[N+]1([O-])CC2 (stereo unspecified)
inactive: [1] -24.9% | [2] -16.8% | [3] -6.95% | [4] 9.6% | [5] -15.6% | [6] -3.2%

Cc1ccccc1N(CCC#N)C1=NN(C(=O)CC(=O)Nc2ccc(Cl)cc2)C(c2ccccc2)C1 (stereo unspecified)
inactive: [1] 6.35% | [2] -9.05% | [3] -0.2% | [4] 15% | [5] -16.1% | [6] -5.35%

Cn1c(=O)c2c(nc(OCC[N+](C)(C)C)n2C)n(C)c1=O
inactive: [1] 5% | [2] 11.8% | [3] -0.25% | [4] 33.4% | [5] 1.85% | [6] 2.45%

CCN(Cc1cc(Nc2ccnc3cc(Cl)ccc23)ccc1O)C(=O)N1CCN(C)CC1
inactive: [1] 10.7% | [2] 6.1% | [3] 20.5% | [4] 15.8% | [5] -7.55% | [6] 11.1%

CC(C)(C)C(=O)/C=C/c1ccc(Oc2ccccc2)cc1
inactive: [1] 27.8% | [2] -28.7% | [3] 4.05% | [4] -15.6% | [5] -19.8% | [6] -20.8%

CC(=O)[C@@]1(O)CC[C@H]2[C@@H]3C[C@H](C)C4=CC(=O)C=C[C@]4(C)[C@@]3(F)[C@@H](O)C[C@@]21C
inactive: [1] -24.1% | [2] 9.65% | [3] -11.1% | [4] -33% | [5] -4.5% | [6] -22.1%

Cc1c([N+](=O)[O-])cc(C(C)(C)C)c(OC(=O)Nc2ccc(Cl)cc2)c1[N+](=O)[O-]
inactive: [1] 41.4% | [2] 63.7% | [3] 65.7% | [4] 52.2% | [5] 27.6% | [6] 69%

CCC(=O)[C@H]1CC[C@H]2[C@@H]3CCC4=CC(=O)CC[C@]4(C)[C@H]3CC[C@]12C
inactive: [1] -7.6% | [2] 26.9% | [3] 32% | [4] 6.5% | [5] 37.5% | [6] 2.45%

Oc1ccc(-c2cc(-c3cc(-c4ccc(O)cc4)no3)on2)cc1
inactive: [1] -1.95% | [2] -3.5% | [3] -10.8% | [4] -11.7% | [5] -32.3% | [6] -7.1%

C[n+]1cc(-c2ccccc2)cc(-c2ccccc2)c1
inactive: [1] 0.85% | [2] -3.35% | [3] -1.55% | [4] -29.8% | [5] -3.45% | [6] 6.85%

CCOc1cc2c(cc1O)CC[C@@H]1[C@@H]2CC[C@]2(C)C(N)CC[C@@H]12 (stereo partly specified)
inactive: [1] -0.95% | [2] 5.85% | [3] -18.2% | [4] -33.1% | [5] -20.1% | [6] -8.8%

O=C(COC(=O)c1ccccc1)c1ccc(-c2ccccc2)cc1
inactive: [1] -3.25% | [2] 16.3% | [3] 11.8% | [4] 30.4% | [5] 14.2% | [6] 11.7%

CCOc1ccc(NC(=O)C2=C(C)NC(C)=C(C(=O)Nc3ccc(OCC)cc3)C2c2ccc(O)c(OC)c2)cc1
inactive: [1] -17.4% | [2] 3% | [3] -14.8% | [4] -16.4% | [5] 16% | [6] -8.1%

Brc1cnc2nc(Cc3ccccc3)[nH]c2c1
inactive: [1] 5.05% | [2] 7.7% | [3] 17.3% | [4] -52.3% | [5] 27% | [6] 2.9%

CC(C)(C)C1CCC(C2CC(C(C)(C)C)CCC2=O)CC1 (stereo unspecified)
inactive: [1] 2.75% | [2] -8% | [3] 1.65% | [4] 5.15% | [5] 5.7% | [6] 27.8%

COC(=O)CCCCCN1C(=O)c2cccc([N+](=O)[O-])c2C1=O
inactive: [1] 20.6% | [2] 7.2% | [3] 15.6% | [4] 20.9% | [5] 15.2% | [6] 20.6%

O=C1CSc2nc3ccc(Br)cc3c(=O)n21
inactive: [1] 16% | [2] 9.1% | [3] 11.2% | [4] -19.4% | [5] 18.6% | [6] 20.9%

O=S(Cc1cnc2ccccc2c1)c1nc2ccccc2nc1-c1cccs1 (stereo unspecified)
inactive: [1] -10.2% | [2] -28.8% | [3] -20.7% | [4] -11% | [5] -8.4% | [6] -11.7%

c1ccc(-c2cnc3cccnc3n2)cc1
inactive: [1] -2.1% | [2] -24.7% | [3] -19.2% | [4] -36.5% | [5] -10.1% | [6] -12.6%

CCC(c1ccc(OC)cc1)C1NC(=S)NC1=O (stereo unspecified)
inactive: [1] 4.05% | [2] -30.1% | [3] 3.2% | [4] 6.45% | [5] 9.55% | [6] 11.6%

CC(C)COC(=O)c1cc(O)[nH]c(=O)c1
inactive: [1] -19.6% | [2] -7.8% | [3] 1.75% | [4] -40.1% | [5] -15.5% | [6] -6.8%

From PubChem BioAssay (NCI)
